A340 absorber: absorbance at 340 nm | fold change at 10 µM | compound absorbance at 340 nm, fold over control | AID 708 | 65,000 tested, under 10 active;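 active = at 10 µM dose, initial 340 nm absorbance at least 2 fold that of control wells; inactive = change under 2 fold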;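 note: initial absorbance extrapolated from kinetic A340 decline of NADH oxidation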
MK inhibit: inhibitors of Streptococcus pneumoniae mevalonate kinase. inhibition, % at 10 µM. purified MK, PK/LDH-coupled NADH absorbance 340 nm. 65,000 tested, 0.48% active;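 active = ranked among the strongest by inhibition in the single 10 µM screen, a fixed top-ranked set picked for dose follow-up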
NADH enzymes: inhibition of NAD/NADH coupling enzymes, library profiling; AID 774; IC50, µM (doses to about 10 µM), for inactives: at the top dose inhibition; 65,000 tested, 0.02% active; coupled PK/LDH NADH assays, four targets;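 active = single-dose screening hits from any of four coupled enzyme assays that gave an IC50 when retested across doses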;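 note: the DPM-DC format reads NADH fluorescence rather than 340 nm absorbance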
Spn PMK inh: S. pneumoniae PMK inhibition; purified PMK, PK/LDH-coupled NADH absorbance 340 nm; 65,000 tested, 0.49% active; inhibition, % at 10 µM;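 active = top-ranked compounds by inhibition in the single 10 µM screen, taking a fixed number of the strongest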;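 note: 0% = full reaction with DMSO carrier and 100% = background rate without enzyme reaction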
Autofluor 339: intrinsic fluorescence of library compounds, ex339/em460 – biochemical, MLSMR library, data from DPM-DC assay, artefact control, profiling panel | compound autofluorescence, ex339/em460 nm, NADH buffer; hits give high values; 1 = no-compound wells, NADH background | fluorescence fold increase at 10 µM | 65,000 tested, 5.5% active;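 active = at 10 µM, mean starting fluorescence two-fold or more over control wells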;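 note: signal is the first read of a kinetic run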
DPM-DC inhibit: inhibitors of Streptococcus pneumoniae diphosphomevalonate decarboxylase | purified DPM-DC, PK/LDH coupled NADH fluorescence | calls only at 10 µM | 65,000 tested, 0.49% active | AID 556;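 active = the 320 compounds with the highest percent inhibition in the single-dose primary screen, excluding strongly autofluorescent ones, cut at about 32% in these data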;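 note: kinetic rate of NADH fluorescence loss reporting ADP formed by the decarboxylase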
Numbers without * were called inactive; i = inactive; nt = not tested or not shown; + = active, no number. Compounds with a hit are over-represented: about 6.3% of the library has one in this group of screens.

SMILES	A340 absorber	MK inhibit	NADH enzymes	Spn PMK inh	Autofluor 339	DPM-DC inhibit
CCOc1ccc2nc3ccc4[nH]onc4c3c2c1	1.03	2.0	1.0%	0.0	2.3*	nt
CN(C)C(=O)N1CCC(C(=O)NCc2cccs2)CC1	1.01	0.0	22.0%	22.0	0.58	+
COC(=O)CSc1nnc(CNC(=O)Cc2ccccc2)n1-c1ccccc1OC	0.98	0.0	7.0%	21.0	1.12	i
CCOc1ccc2[nH]c(=O)c(CN(Cc3cccs3)Cc3nnnn3C(C)(C)CC)cc2c1	1.02	4.0	15.0%	11.0	2.65*	i
CCOC(=O)N1CCC(NC(=O)c2ccc3c(c2)sc2nc(-c4cccc(OC)c4)cn23)CC1	0.98	10.0	6.0%	13.0	1.84	i
Cc1occc1C(=O)NCCCc1ccccc1	1.05	0.0	0.0%	0.0	1.09	i
Cn1c(=O)c2c(-c3ccccc3)n(N3CCOCC3)cc2n(C)c1=O	1.03	14.0	7.0%	6.0	1.31	i
CN(C)C=Nc1ncc2c([nH]c3ccccc32)c1C#N	1.16	2.0	9.0%	11.0	2.08*	i
Cc1oc(-c2ccccc2F)nc1CS(=O)(=O)CC(=O)NCc1ccco1	0.98	9.0	2.0%	0.0	1.06	i
O=C(CCCc1nc(-c2ccccc2)no1)N1CCOCC1	1.01	6.0	5.0%	9.0	1.17	i
CN(C)C=Nc1ccc2nn(-c3ccccc3)nc2c1	1.17	10.0	5.0%	0.0	2.19*	nt
Cc1cc(OCC(=O)NCCO)cc(C)c1Cl	0.99	6.0	4.0%	26.0*	1.05	i
CCCc1cc(-c2[nH]ncc2-c2ccc(C(=O)OCC)o2)c(O)cc1O	1.01	3.0	4.0%	4.0	2.18*	i
COCCNC(=O)c1c(N)n(/N=C/c2cccs2)c2nc3ccccc3nc12	1.11	0.0	2.0%	0.0	2.48*	nt
CCC(C)NC(=O)c1ccccc1C(=O)NC(C)CC (stereo not given)	1.08	5.0	2.0%	0.0	1.05	i
C[C@H](NC(=O)C1(c2ccccc2)CCN(C(=O)[C@H]2CSCN2C(=O)OC(C)(C)C)CC1)C(=O)O	0.99	6.0	5.0%	8.0	1.05	i
O=C(O)Cn1ncc2c1-c1ccoc1CC2	1.02	2.0	1.0%	0.0	1.02	i
Cc1cc2nc(-c3cccnc3SCC(=O)NCc3ccco3)[nH]c2cc1C	1.06	0.0	8.0%	15.0	3.7*	nt
Cc1ccc(-n2nc3ccc(N)cc3n2)cc1	1.09	6.0	7.0%	7.0	2.14*	nt
CCOc1nc(-c2ccccc2)ccc1-c1noc(-c2cccnc2)n1	1.03	0.0	3.0%	13.0	1.87	nt
COc1cc(OC)nc(NC(=O)NS(=O)(=O)c2ccc(OC(F)(F)F)cc2)n1	0.99	0.0	12.0%	25.0*	1.05	i
COc1ccccc1-c1nnc(Nc2nc3c(OC)cccc3s2)o1	1.25	0.0	9.0%	13.0	1.65	i
Cc1onc(-c2ccccc2Cl)c1C(=O)NCCn1c(C)cc2ccccc21	0.98	5.0	3.0%	7.0	1.04	i
CN(c1ccccc1)S(=O)(=O)c1cc(C(=O)N2CCN(c3ccccn3)CC2)ccc1Cl	0.98	7.0	3.0%	7.0	1.06	i
CCn1c(SCC(=O)Nc2cc3oc4ccccc4c3cc2OC)nnc1-c1cccs1	1.04	5.0	3.0%	3.0	1.11	i
SMILES	A340 absorber	MK inhibit	NADH enzymes	Spn PMK inh	Autofluor 339	DPM-DC inhibit
CC(=O)c1sc(NC(=O)c2ccc(Cn3cc(Br)cn3)o2)nc1C	1.14	4.0	3.0%	6.0	1.13	i
O=C(Nc1ccccc1F)N(CCCN1CCOCC1)Cc1cc2cc3c(cc2[nH]c1=O)OCCO3	1.04	15.0	10.0%	3.0	3.77*	i
Cc1cc(C)n2nc(C(=O)NCc3ccco3)nc2n1	0.97	5.0	5.0%	0.0	1	i
COc1ccc(-n2c(O)c(/C=N/n3cnnc3)c3ccccc3c2=O)cc1	1.04	5.0	3.0%	0.0	2.1*	nt
COc1ccccc1CCn1cnc2c3cc(C)ccc3n(C)c2c1=O	1.01	4.0	8.0%	0.0	3.3*	i
CCCCn1cnc2c(c1=O)c1nc3ccccc3nc1n2Cc1ccc2c(c1)OCO2	1.01	2.0	1.0%	0.0	2.27*	nt
O=C(CCNS(=O)(=O)c1cccc2nsnc12)NC1CCN(Cc2ccccc2)CC1	1.08	6.0	4.0%	6.0	1.16	i
Cc1cc(N2CCCC2=O)cc(C)c1CN1C(=O)c2ccccc2C1=O	1	6.0	6.0%	9.0	1.06	i
OC1CN=C2C=CC=CN2C1 (stereo not given)	1.03	4.0	13.0%	9.0	2.25*	i
CCCS(=O)(=O)N1CCc2cc(OC)c(OC)cc2C1	0.98	13.0	5.0%	3.0	1.16	i
Cn1c(=O)c2c(ncn2CC(=O)Nc2ccc(Cl)cc2Cl)n(C)c1=O	1.03	5.0	3.0%	3.0	1.04	i
O=C1CC(c2ccco2)CC2=C1C(c1ccccc1)n1nc(C(F)(F)F)nc1N2 (stereo not given)	1.09	9.0	12.0%	7.0	2.82*	i
OC1(c2cccc(C(F)(F)F)c2)CCN(c2ncnc3c2[nH]c2ccc(F)cc23)CC1	1.06	7.0	4.0%	1.0	2.54*	i
COc1cc(OC)c(C2C(C(=O)N3CCOCC3)=C(C)NC3=C2C(=O)CC(C)(C)C3)cc1OC (stereo not given)	1.11	6.0	4.0%	0.0	1.16	i
CC1(C)CC(=O)C2=C(C1)N(CC1CCCO1)C(=O)C2(NC(=O)c1cccnc1)C(F)(F)F (stereo not given)	1.04	12.0	7.0%	9.0	1.08	i
C#CC(CO)N(CCN(Cc1ccccc1)C(C#C)CO)Cc1ccccc1 (stereo not given)	0.99	6.0	10.0%	0.0	1.05	i
COc1ccc(S(=O)(=O)Nc2nnc(C)s2)cc1	1.02	1.0	10.0%	30.0*	1.12	i
Cn1c(/C=N/n2cnnc2)nc2ccccc21	1.04	6.0	3.0%	7.0	2.45*	nt
CCOc1ccc2[nH]c(=O)c(CN(CCN3CCOCC3)Cc3nnnn3C(C)(C)CC)cc2c1	1.03	6.0	11.0%	15.0	2.61*	i
CCN1CCN(C(=O)c2cc3c(=O)n4ccccc4nc3n2Cc2ccccc2)CC1	1.09	1.0	2.0%	3.0	3.89*	nt
COc1cc(C2C(C#N)=C(C)NC3=C2C(=O)CC(C)(C)C3)ccc1OCCO (stereo not given)	1.08	4.0	5.0%	12.0	1.3	i
CN(C(=O)c1ccncc1)c1nnc(-c2cccnc2)s1	0.99	0.0	4.0%	12.0	1.12	i
CSc1nc(NC(C)(C)C)nc(Oc2ccc(=O)[nH]n2)n1	0.98	6.0	2.0%	9.0	1.02	i
CCCc1cc(Nc2c(C)n(C)n(-c3ccccc3)c2=O)n2c(nc3ccccc32)c1C#N	1.04	9.0	3.0%	0.0	1.21	i
COc1ccc(NC(=O)NCCCN2CCc3ccccc3C2)cc1	0.99	10.0	4.0%	2.0	1.09	i

Assay outcomes (PubChem)
